We go through 65 compounds from the antibiotic and cytotoxicity screens of Wong et al. (2023).

Out of some 39,000 compounds screened, about 1,500 (3.8%) were called active. The list comes from a sample in which actives are over-represented; it also holds similar structures and randomly drawn compounds.

This assay concerns HSkMC (human skeletal muscle cells). The assay is described as follows: cytotoxicity call (relative viability < 0.9). Conditions: 10 µM.
For the compound `C[C@@H]1CN([C@H](C)CO)C(=O)c2cc(C#C[C@@H](C)O)cnc2O[C@@H]1CN(C)C(=O)Nc1ccc(C(F)(F)F)cc1`, the cytotoxicity call is “inactive”.
Next, `Nc1cccc(-n2cc(CCC(=O)NO)nn2)c1`: “inactive”; `COC(=O)CN1C(=O)COc2ccc(C)cc21`: “inactive”; `C[C@@H]1CN([C@H](C)CO)C(=O)c2cc(/C=C/c3ccccc3)cnc2O[C@H]1CN(C)C(=O)c1cnccn1`: “inactive”.
Regarding `CCCC#Cc1cnc2c(c1)C(=O)N([C@H](C)CO)C[C@@H](C)[C@@H](CN(C)S(=O)(=O)c1cn(C)cn1)O2`, the cytotoxicity call was “inactive”.
The same measure for `C[C@@H]1CN([C@@H](C)CO)C(=O)Cc2cc(NC(=O)Nc3ccc(F)cc3)ccc2O[C@H]1CN(C)Cc1ccc(C(F)(F)F)cc1`: “inactive”; for `COc1ccc(CN(C)C[C@H]2OCCCC[C@@H](C)Oc3ccc(NC(=O)Nc4cccc5ccccc45)cc3C(=O)N([C@H](C)CO)C[C@H]2C)cc1`: “inactive”.
The same measure for `C[C@@H]1CN([C@H](C)CO)C(=O)Cc2cc(NC(=O)Nc3ccc(C(F)(F)F)cc3)ccc2O[C@@H]1CN(C)C(=O)Nc1ccc(F)cc1`: “inactive”; for `C[C@@H]1CN([C@H](C)CO)C(=O)c2cc(NS(=O)(=O)c3cccs3)ccc2O[C@@H]1CN(C)S(=O)(=O)c1ccc(F)cc1`: “inactive”.
Next, `CN1C(=O)c2cc(NC(=O)C3CCCC3)ccc2OC[C@@H]2O[C@H](CC(=O)NCCc3ccncc3)CC[C@@H]21`: “inactive”; `CC(C)CC#Cc1ccc2c(c1)O[C@@H](CN(C)C(=O)c1cnccn1)[C@@H](C)CN([C@H](C)CO)S2(=O)=O`: “inactive”; `COc1ccc(S(=O)(=O)Nc2ccc3c(c2)C(=O)N([C@H](C)CO)C[C@H](C)[C@@H](CN(C)Cc2ccc(Cl)c(Cl)c2)OCCCC[C@@H](C)O3)cc1`: “inactive”.
Turning to `C[C@@H]1CN([C@@H](C)CO)C(=O)c2cc(NC(=O)C3CC3)ccc2O[C@@H]1CN(C)C(=O)NC1CCCCC1`, the cytotoxicity call was “inactive”.
Turning to `C[C@H]1CN([C@@H](C)CO)C(=O)Cc2cc(NS(=O)(=O)c3ccc(F)cc3)ccc2O[C@@H]1CN(C)Cc1ccc(Cl)c(Cl)c1`, the cytotoxicity call is “inactive”.
The same measure for `C[C@@H]1CN([C@H](C)CO)C(=O)c2cc(NC(=O)Cc3cn(C)c4ccccc34)ccc2O[C@@H]1CN(C)Cc1ccc(C(F)(F)F)cc1`: “active”; for `C[C@H](CO)N1C[C@H](C)[C@H](CN(C)C(=O)Nc2ccc(F)cc2)OCCCC[C@H](C)Oc2ccc(NC(=O)Nc3ccc4c(c3)OCO4)cc2C1=O`: “inactive”.
The same measure for `C[C@H](CO)N1C[C@H](C)[C@H](CN(C)Cc2ccccc2)OCCCC[C@H](C)Oc2ccc(NC(=O)Nc3ccc(C(F)(F)F)cc3)cc2C1=O`: “active”; for `CC(C)=CCc1c2c(c3occ(-c4ccc(O)c(O)c4)c(=O)c3c1O)C=CC(C)(C)O2`: “active”; for `Cc1ccc(S(=O)(=O)Nc2ccc3c(c2)C(=O)N([C@@H](C)CO)C[C@H](C)[C@H](CN(C)C(=O)Nc2ccc(C(F)(F)F)cc2)OCCCC[C@H](C)O3)cc1`: “inactive”.
The same measure for `C[C@H](CO)N1C[C@H](C)[C@H](CN(C)CC2CCCCC2)OCCCC[C@H](C)Oc2ccc(NC(=O)c3ccncc3)cc2C1=O`: “inactive”; for `C[C@@H]1CN([C@H](C)CO)C(=O)c2cc(NC(=O)Cc3cn(C)c4ccccc34)ccc2O[C@H]1CN(C)Cc1ccc(Cl)c(Cl)c1`: “active”; for `C[C@@H]1CN([C@H](C)CO)C(=O)c2cccc(NC(=O)Nc3ccc(F)cc3)c2O[C@@H]1CN(C)CC1CCCCC1`: “inactive”.
Take `Cc1noc(C)c1NC(=O)Nc1ccc2c(c1)CC(=O)N([C@H](C)CO)C[C@@H](C)[C@@H](CN(C)C(=O)Nc1cccc3ccccc13)O2`: the cytotoxicity call is “inactive”.
For `Cc1noc(C)c1NC(=O)N[C@H]1CC[C@@H](CC(=O)N2CCN(C)CC2)O[C@@H]1CO`, the cytotoxicity call was “inactive”.
For the compound `C[C@@H]1CCCCO[C@H](CN(C)Cc2ccc(C(F)(F)F)cc2)[C@H](C)CN([C@H](C)CO)C(=O)c2cc(NC(=O)c3ccccc3)ccc2O1`, the cytotoxicity call was “inactive”.
The same measure for `COc1cccc(NC(=O)N2C[C@H](O)COC[C@@H]3O[C@@H](CC(=O)NC4Cc5ccccc5C4)CC[C@H]32)c1`: “inactive”.
Next, `O=c1[nH]cc(/N=C/c2ccncc2)c(=O)[nH]1`: “inactive”; `C=CCC[C@H](Cc1ccc(F)cc1)C(=O)O[C@@H](CNC(=O)[C@H](CC=C)CC(=O)N(CCO)Cc1ccccc1)c1ccccc1`: “inactive”.
The same measure for `N[C@H]1CCN(c2ccc(C(F)(F)F)cn2)C1`: “inactive”; for `CO[C@H]1CN(C)C(=O)c2cc(NC(=O)c3ccc(F)cc3)ccc2OC[C@@H](C)N(C(=O)CN(C)C)C[C@@H]1C`: “inactive”.
For `C[C@@H]1CN([C@H](C)CO)C(=O)c2cc(NS(=O)(=O)c3ccc(Cl)cc3)ccc2O[C@@H](C)CCCCO[C@H]1CN(C)C(=O)C1CCCCC1`, the cytotoxicity call is “inactive”.
On to `C[C@@H]1CN([C@H](C)CO)C(=O)Cc2cc(NC(=O)CCCCCC(=O)Nc3ccccc3N)ccc2O[C@@H]1CN(C)Cc1ccc(Cl)c(Cl)c1`, for which the cytotoxicity call is “inactive”.
For `C[C@H]1CN([C@@H](C)CO)C(=O)c2cc(NC(=O)Nc3ccc4c(c3)OCO4)ccc2O[C@H]1CN(C)S(=O)(=O)c1cn(C)cn1`, the cytotoxicity call is “inactive”.
Next, `COc1ccc(S(=O)(=O)Nc2ccc3c(c2)CC(=O)N([C@H](C)CO)C[C@H](C)[C@@H](CN(C)Cc2ccc(Cl)c(Cl)c2)O3)cc1`: “inactive”; `N=C(N)N.O=C(O)O`: “inactive”.
Next, `Cc1noc(C)c1NC(=O)Nc1ccc2c(c1)CC(=O)N([C@H](C)CO)C[C@@H](C)[C@H](CN(C)S(=O)(=O)c1cn(C)cn1)O2`: “inactive”; `O=C(CCCN1CCC(O)(c2ccc(Cl)cc2)CC1)c1ccc(F)cc1`: “inactive”.
Next, `CN1CCN(C(=O)[C@H]2C[C@H]3CN(c4ncc(F)cn4)C[C@@H]3N2C)CC1`: “inactive”; `COc1ccc(S(=O)(=O)Nc2ccc3c(c2)C(=O)N([C@@H](C)CO)C[C@H](C)[C@@H](CN(C)Cc2ccc(Cl)c(Cl)c2)OCCCC[C@@H](C)O3)cc1`: “active”; `COCCNCc1ccc(-c2cc3nccc(Oc4ccc(NC(=S)NC(=O)Cc5ccc(F)cc5)cc4F)c3s2)nc1`: “active”.
Regarding `OCc1ccccc1-c1ccccc1`, the cytotoxicity call is “inactive”.
The same measure for `CCS(=O)(=O)N1CC[C@]2(CC1)CN(CC1CCOCC1)[C@H](CO)c1c2c2ccc(cc2n1C)OC`: “inactive”; for `COc1ccc(CN(C)C[C@@H]2Oc3c(NC(=O)c4cnccn4)cccc3C(=O)N([C@H](C)CO)C[C@H]2C)cc1`: “inactive”.
The same measure for `C[C@H](CO)N1C[C@H](C)[C@H](CN(C)C(=O)Nc2ccc(F)cc2)Oc2ccc(NS(=O)(=O)c3cn(C)cn3)cc2CC1=O`: “inactive”; for `C[C@@H]1CN([C@H](C)CO)C(=O)c2cc(NS(=O)(=O)c3ccc(Cl)cc3)ccc2O[C@@H](C)CCCCO[C@@H]1CN(C)C(=O)NC1CCCCC1`: “inactive”; for `COCC(=O)N[C@@H]1C[C@H](CO)[C@H](O)C1`: “inactive”.
The same measure for `COc1ccc(-c2cnc3c(c2)C(=O)N([C@H](C)CO)C[C@H](C)[C@H](CN(C)S(=O)(=O)c2ccc(F)cc2)O3)cc1`: “inactive”; for `C[C@@H]1CCCCO[C@H](CN(C)Cc2ccc(C(=O)O)cc2)[C@H](C)CN([C@H](C)CO)C(=O)c2cc(NC(=O)c3ccccc3)ccc2O1`: “inactive”.
For the compound `C[C@H](CO)N1C[C@H](C)[C@H](CN(C)Cc2ccc(C(F)(F)F)cc2)Oc2c(NC(=O)c3ccc(-c4nccs4)cc3)cccc2C1=O`, the cytotoxicity call is “inactive”.
Turning to `Cc1noc(C)c1NC(=O)N(C)C[C@@H]1OCCCC[C@@H](C)Oc2ccc(NC(=O)NC3CCCCC3)cc2C(=O)N([C@@H](C)CO)C[C@H]1C`, the cytotoxicity call is “inactive”.
Turning to `COc1ccc(S(=O)(=O)Nc2ccc3c(c2)CC(=O)N([C@H](C)CO)C[C@@H](C)[C@@H](CN(C)Cc2ccc(Oc4ccccc4)cc2)O3)cc1`, the cytotoxicity call is “active”.
The same measure for `C[C@@H]1CN([C@H](C)CO)C(=O)Cc2cc(NC(=O)NC3CCCCC3)ccc2O[C@H]1CN(C)Cc1ccc(Cl)c(Cl)c1`: “active”.
Next, `C[C@H](CO)N1C[C@H](C)[C@@H](CN(C)C(=O)Nc2cccc3ccccc23)Oc2c(NC(=O)c3nc4ccccc4s3)cccc2C1=O`: “active”; `C[C@@H]1CN([C@H](C)CO)C(=O)c2cc(NC(=O)Nc3ccccc3)ccc2O[C@@H]1CN(C)Cc1ccc(Oc2ccccc2)cc1`: “active”.
Next, `Cc1ccc(S(=O)(=O)Nc2ccc3c(c2)CC(=O)N([C@H](C)CO)C[C@H](C)[C@@H](CN(C)Cc2ccc(-c4ccccc4)cc2)O3)cc1`: “inactive”; `C[C@@H]1CCCCO[C@H](CN(C)C(=O)NC2CCCCC2)[C@@H](C)CN([C@@H](C)CO)C(=O)c2cc(NC(=O)C3CCCCC3)ccc2O1`: “inactive”.
As for `C[C@H]1CN([C@@H](C)CO)C(=O)c2cccc(NC(=O)Nc3ccc4c(c3)OCO4)c2O[C@H]1CN(C)Cc1ccc(C(F)(F)F)cc1`, the cytotoxicity call is “inactive”.
`COc1ccc(C[C@@H](N)C(=O)N[C@@H]2[C@@H](O)[C@@H](n3cnc4c(N(C)C)ncnc43)O[C@@H]2CO)cc1`: the cytotoxicity call is “active”.
Next, `C[C@@H]1CN([C@@H](C)CO)C(=O)c2cccc(NC(=O)Nc3ccc(C(F)(F)F)cc3)c2O[C@H]1CN(C)C(=O)NC1CCCCC1`: “active”; `C[C@H]1CN([C@@H](C)CO)C(=O)c2cc(C#CCN(C)C)cnc2O[C@@H]1CN(C)C(=O)c1cnccn1`: “inactive”.
Next, `CC(C)(N)c1ccccc1Br`: “inactive”; `C[C@H](CO)N1C[C@H](C)[C@@H](CN(C)C(=O)Nc2ccc(C(F)(F)F)cc2)Oc2ccc(NC(=O)Nc3ccc(F)cc3)cc2C1=O`: “inactive”.
The same measure for `C[C@@H](O)Cn1cnc2c1c(=O)n(C)c(=O)n2C`: “inactive”.
For `CCS(=O)(=O)NCC[C@H]1CC[C@H](NC(=O)Cc2ccccn2)[C@H](CO)O1`, the cytotoxicity call was “inactive”.
Next, `C[C@@H]1CN([C@H](C)CO)C(=O)c2cc(N(C)C)ccc2O[C@@H](C)CCCCO[C@H]1CN(C)C(=O)Nc1cccc2ccccc12`: “inactive”.
